# From publication PMC5540273 (PLoS ONE, 2017)
# Assays:
# Settings in all cases: concentration: 1 μM, replicates: in singlicate; n = 1
# MEK5 = system: T1, MEK5
# T1 construct: gene MAP2K5
# MEK6 = system: T2, MEK6
# T2 construct: gene MAP2K6
# MELK = system: MELK
# MERTK = system: MERTK
# MET = system: MET
# MINK = system: T3, MINK
# T3 construct: gene MINK1
# MKK7 = system: MKK7
# MKNK1 = system: MKNK1
# MKNK2 = system: MKNK2
# MLCK = system: T4, MLCK
# T4 construct: gene MYLK3
# MLK1 = system: T5, MLK1
# T5 construct: gene MAP3K9
# MLK2 = system: MLK2
# MLK3 = system: MLK3
# MRCKA = system: MRCKA
# MRCKB = system: T6, MRCKB
# T6 construct: gene CDC42BPB
# MST1R = system: MST1R
# MST1 = system: T7, MST1
# T7 construct: gene STK4
# MST2 = system: T8, MST2
# T8 construct: gene STK3
# MST3 = system: T9, MST3
# T9 construct: gene STK24
# MST4 = system: MST4
# 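Further: KINOMEscan kinase panel screen.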
Structure (SMILES),%Inh (MEK5) [%],%Inh (MEK6) [%],%Inh (MELK) [%],%Inh (MERTK) [%],%Inh (MET) [%],%Inh (MINK) [%],%Inh (MKK7) [%],%Inh (MKNK1) [%],%Inh (MKNK2) [%],%Inh (MLCK) [%],%Inh (MLK1) [%],%Inh (MLK2) [%],%Inh (MLK3) [%],%Inh (MRCKA) [%],%Inh (MRCKB) [%],%Inh (MST1R) [%],%Inh (MST1) [%],%Inh (MST2) [%],%Inh (MST3) [%],%Inh (MST4) [%]
COc1cc(Nc2ccnc3cc(-c4ccncc4)ccc23)cc(OC)c1OC.Cl [GW494610],99.8,0,18,13,13,95.1,23,28,14,0,2,27,21,0,4,41,9,0,0,0
Cc1ccc(O)cc1Nc1ccnc2cc(-c3ccc(CN4CCCCC4)o3)ccc12 [GW557777],97.9,15,0,13,0,38,0,0,0,0,2,0,2,0,0,5,0,0,17,0
O=C(Nc1n[nH]c2cc(-c3cccs3)ccc12)C1CC1 [SB-731284],33,0,0,0,0,67,0,31,28,71,0,27,0,0,0,0,10,0,7,39
COc1cccc(CC(=O)N2CCc3cc(-c4cn(C)c5ncnc(N)c45)ccc32)c1 [GSK2608899],99.7,0,13,75,75,19,0,9,14,10,32,41,20,2,0,45,98.8,100,31,27
CN(c1ccc2c(c1)nc(NCc1ccccc1)n2C)c1ccnc(Nc2ccc(CS(C)(=O)=O)cc2)n1.Cl [GW811603],89,0,17,36,46,0,23,54,43,0,12,17,2,11,0,23,24,2,0,0
CSc1ccc(NC2=C(c3ccc(Cl)cc3)C(=O)NC2=O)cc1 [SB-317658],22,3,0,0,0,0,0,14,0,29,0,4,0,0,0,33,29,45,0,6
Cl.Cl.NCC(NC(=O)c1cc(-c2cccnc2)c(-c2ccnc3[nH]ccc23)s1)c1ccccc1 (stereo not shown) [GSK1323434],59,0,20,13,0,80,0,0,56,51,0,0,48,39,35,84,0,8,0,15
COc1cccc(C2=C(Nc3cccc(O)c3)C(=O)NC2=O)c1 [SB-390771],71,2,27,18,21,18,20,11,5,0,21,0,4,18,0,0,13,12,0,7
COc1cccc(NC(=O)NCCNc2ccnc(Nc3ccc(F)cc3)n2)c1 [GSK1379879],40,0,0,0,0,2,30,12,7,0,0,0,0,34,3,37,0,15,0,0
Fc1cc(Cl)ccc1Nc1ccnc2cc(-c3ccc(CN4CCSCC4)o3)ccc12 [GW560106],99.8,0,0,40,28,63,0,1,45,5,14,0,13,0,4,31,30,0,0,0
Cc1cc(-c2ccnc(Nc3cccc(C#N)c3)n2)cc(C)c1O [GSK1440913],23,35,0,42,38,52,36,2,2,77,66,0,36,5,0,0,0,9,6,9
CN(C)c1ncnc2nc[nH]c12 [SKF-31736],51,0,0,10,0,2,20,0,0,0,0,0,0,11,0,0,0,0,19,1
O=C(O)C(F)(F)F.O=c1[nH]ccc2nc(N[C@@H]3CCNC3)nc(Nc3cc(Cl)cc(Cl)c3)c12 [GSK2188764],100,34,100,51,0,97.6,20,0,14,99.1,95.7,0,88,24,35,11,86,80,85,91.1
Cc1cc(-c2c(-c3ccc(F)cc3)ncn2CCCN2CCOCC2)nc(N)n1 [SB-222517],26,29,0,0,0,15,0,0,0,0,5,49,0,0,20,18,13,20,5,1
NCCC(NC(=O)c1cc(Br)c(-c2ccnc3[nH]ccc23)s1)c1ccccc1.O=C(O)C(F)(F)F.O=C(O)C(F)(F)F (stereo not shown) [GSK1307810],18,8,74,25,24,55,18,32,93.9,85,0,0,0,86,99.1,29,0,4,11,23
Cc1cccc(Nc2nc(NCCN)ncc2C(N)=O)c1 [GSK1292139],99.2,19,1,3,29,87,0,13,15,14,85,0,61,2,0,14,35,38,23,23
Cn1cc(-c2ccc3c(c2)CCN3C(=O)Cc2cc(F)cc(F)c2F)c2c(N)ncnc21 [GSK2634140],98.9,0,12,38,68,21,0,5,1,11,38,0,54,0,0,43,85,42,4,0
